# Laboratory results published in the OligoGym collection.
# Legend:
# Experiment in all cases: pooled miR-30 sensor sort-seq; sequence = guide strand
# Settings in all cases: shRNA
# [1] = target: AVPR1B
# [2] = target: ATP8B3
# [3] = target: ATP8A2
# [4] = target: BBC3
# [5] = target: BCL7A
# [6] = target: C11orf49
# [7] = target: C15orf54
# [8] = target: C16orf55
# [9] = target: C15orf58
# [10] = target: C17orf103
# Note: reference of the scale not given here.
sequence,measurement,setting,value
TCTGCCAGCTCCAAGTCCCTTG,sensor-assay potency score (higher = more potent),[1],-1.14
TTCTCTGACAGCAGCTCGCAGG,sensor-assay potency score (higher = more potent),[2],-0.893
ATCTTCACTGTTCGGATCTTGG,sensor-assay potency score (higher = more potent),[1],-1.06
TGGTGGAATCTTCATCAGGGGC,sensor-assay potency score (higher = more potent),[1],-1.82
TAGGTGGAGGCAAACATGCTGA,sensor-assay potency score (higher = more potent),[1],-0.677
TTTCTTGTCATTCCATTCCAGG,sensor-assay potency score (higher = more potent),[2],-1.26
TTGGTGACTCTTCAGGCCTGGG,sensor-assay potency score (higher = more potent),[1],-0.954
AAGATAGCCAGGGTGGTCCAGG,sensor-assay potency score (higher = more potent),[1],-1.04
TGACAGACAGCCAGGTAGCGGT,sensor-assay potency score (higher = more potent),[1],-1.51
TTTAGGTTTTTACAGATCTCAT,sensor-assay potency score (higher = more potent),[1],-1.13
TTAAAGTTCATGATATTGCATG,sensor-assay potency score (higher = more potent),[3],-0.75
TTTACAGATCTCATGGCAGATG,sensor-assay potency score (higher = more potent),[1],-1.02
TAAGTGCAGCACGAACAGGTGC,sensor-assay potency score (higher = more potent),[1],-0.436
TGCTCCTCTTGTCTCCGCCGCT,sensor-assay potency score (higher = more potent),[4],-1.11
TTGTACAGGACCCTCCAGGGTG,sensor-assay potency score (higher = more potent),[4],-1.05
TTTAAGACAGAAACCTTTCGGC,sensor-assay potency score (higher = more potent),[5],0.668
AACATTTTGATTCTTCTCGAAG,sensor-assay potency score (higher = more potent),[5],-1.09
TAACACTAGGGTAAACCCCTGG,sensor-assay potency score (higher = more potent),[6],-0.37
TTTCACATGTTTGTTTAGCTAT,sensor-assay potency score (higher = more potent),[6],-0.281
TATACTTATTCTCACATCCTTT,sensor-assay potency score (higher = more potent),[7],-0.462
TATTTGAACATATAAGATGTTA,sensor-assay potency score (higher = more potent),[7],-0.68
TCTCCTTAGATTTTGGAACTGA,sensor-assay potency score (higher = more potent),[8],-0.0429
TTACATCAGGTTTCTCTTCCAG,sensor-assay potency score (higher = more potent),[8],0.199
ATCTTGTTGAAGTTGAACTGTA,sensor-assay potency score (higher = more potent),[9],-0.903
TTCAAGATCAAACTAGGCCATG,sensor-assay potency score (higher = more potent),[7],-1.17
TTGAGCCGGACAGTGAACTGGC,sensor-assay potency score (higher = more potent),[10],-0.109
TTATCAAGGACTCCAAGTCAGG,sensor-assay potency score (higher = more potent),[9],-1.43
TAGATTTTGGAACTGAATAGGT,sensor-assay potency score (higher = more potent),[8],-0.346
TTCCTGGGAATGCTTCTCCATC,sensor-assay potency score (higher = more potent),[8],-1.49
TACTTCTGGATGTACCAGCAGG,sensor-assay potency score (higher = more potent),[10],-1.01
TTGAAAGGGACATCTGTTGGAT,sensor-assay potency score (higher = more potent),[7],0.0555
TGGACTTTTGCTTTACATCAGG,sensor-assay potency score (higher = more potent),[8],-1.63
TTAGATTTTGGAACTGAATAGG,sensor-assay potency score (higher = more potent),[8],-0.116
AACATTGAAAGCTTCACCGTCC,sensor-assay potency score (higher = more potent),[9],0.994
TCTTCTTGCAGCAGAGTCCCAG,sensor-assay potency score (higher = more potent),[9],-0.775
TCATAGAGCAGGACGGCCCGGT,sensor-assay potency score (higher = more potent),[10],-0.156
TGTCAGGCTGCTGAAGTCCTGG,sensor-assay potency score (higher = more potent),[9],-0.843
TGCCTGTACGTCTTCTGCCTGG,sensor-assay potency score (higher = more potent),[9],-0.932
TCTCCTTGACGTACTTCTGGAT,sensor-assay potency score (higher = more potent),[10],-0.358
TTGAAGTTGAACTGTACAGGGT,sensor-assay potency score (higher = more potent),[9],0.153
TTATTTGAAAGGGACATCTGTT,sensor-assay potency score (higher = more potent),[7],-0.498
TTTGGAACTGAATAGGTGGATC,sensor-assay potency score (higher = more potent),[8],-0.304
